Compound activity: PubChem BioAssay, several laboratories
Sampled rows, rich in hits. Any-hit rate of the full collection: about 3.8%.
697 NFkB inh: lowers PMA/ionomycin-induced NF-kB signal in 697 B cells. 697 B-cell NF-kB luciferase reporter, 16 h. inhibition, % at 4 µM. actives 0.33% (n = 330,000); in the data active = inhibition above about 35%
NTR1 ag: agonists of human neurotensin receptor NTR1 | P30989 | NTR1-U2OS beta-arrestin-GFP spot imaging, agonist mode | activation, % at 20 µM | actives 0.17% (n = 330,000);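 active = activation at or above 40% of the spot to cytoplasm intensity ratio, with at least 20 cells analyzed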;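 also: 0% = DMSO without peptide and 100% = 100 nM NTR1 peptide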
Jurkat NFkB inh: lowers PMA/ionomycin-induced NF-kB signal in Jurkat cells. actives 0.53% (n = 330,000). PMA/ionomycin-induced NF-kB luciferase reporter, luminescence. inhibition, % at 4 µM; in the data active = inhibition above about 50%
Beta apoptosis: beta cell apoptosis inhibition. INS-1E cytokine-induced death, ATP luminescence, 48 h; percent of positive-control rescue, neutral wells zero. protection from apoptosis, % (no concentration beside the values). actives 0.8% (n = 300,000). AID 435005;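 active = Every replicate reaches about 75%, or at least half do and their mean reaches it too, limit read from the data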;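 also: 0% = cytokine-treated negative control wells and 100% = positive control rescue; higher means more ATP so stronger rescue from cytokine killing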
A1 inh: inhibitors of the anti-apoptotic protein A1, read as caspase activation. MEF A1-2A-BIM cells, Caspase-Glo 3/7 luminescence, 3 h; percent of clofoctol response, vehicle zero. caspase activation, % (test concentration not listed). actives 0.066% (n = 330,000). AID 2462;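 active = over half of replicate activation scores above 10%, or exactly half above 10 with the replicate mean above 10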
Mdm2 MdmX PPI: disrupts the human Mdm2-MdmX interaction; actives 3% (n = 330,000); SaOS-2 split-luciferase Mdm2/MdmX complementation, luminescence; AID 485346; O15151+Q00987; inhibition, % at 8 µM;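 active = inhibition of at least 50% at 8 µM in the primary screen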
Target sequence (O15151 whole entry, looked up): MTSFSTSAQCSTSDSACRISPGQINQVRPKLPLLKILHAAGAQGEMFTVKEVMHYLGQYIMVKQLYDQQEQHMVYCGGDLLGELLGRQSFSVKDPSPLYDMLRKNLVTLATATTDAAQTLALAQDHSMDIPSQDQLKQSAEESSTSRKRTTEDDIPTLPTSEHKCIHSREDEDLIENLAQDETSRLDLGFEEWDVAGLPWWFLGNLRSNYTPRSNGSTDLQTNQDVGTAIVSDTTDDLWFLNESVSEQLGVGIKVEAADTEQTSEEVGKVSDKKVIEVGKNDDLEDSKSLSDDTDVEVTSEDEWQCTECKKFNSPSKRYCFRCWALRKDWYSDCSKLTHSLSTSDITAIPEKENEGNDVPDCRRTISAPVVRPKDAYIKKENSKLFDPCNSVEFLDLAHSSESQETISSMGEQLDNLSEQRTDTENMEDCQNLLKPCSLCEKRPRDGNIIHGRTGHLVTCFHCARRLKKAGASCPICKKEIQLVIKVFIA
Target sequence (Q00987 whole entry, looked up): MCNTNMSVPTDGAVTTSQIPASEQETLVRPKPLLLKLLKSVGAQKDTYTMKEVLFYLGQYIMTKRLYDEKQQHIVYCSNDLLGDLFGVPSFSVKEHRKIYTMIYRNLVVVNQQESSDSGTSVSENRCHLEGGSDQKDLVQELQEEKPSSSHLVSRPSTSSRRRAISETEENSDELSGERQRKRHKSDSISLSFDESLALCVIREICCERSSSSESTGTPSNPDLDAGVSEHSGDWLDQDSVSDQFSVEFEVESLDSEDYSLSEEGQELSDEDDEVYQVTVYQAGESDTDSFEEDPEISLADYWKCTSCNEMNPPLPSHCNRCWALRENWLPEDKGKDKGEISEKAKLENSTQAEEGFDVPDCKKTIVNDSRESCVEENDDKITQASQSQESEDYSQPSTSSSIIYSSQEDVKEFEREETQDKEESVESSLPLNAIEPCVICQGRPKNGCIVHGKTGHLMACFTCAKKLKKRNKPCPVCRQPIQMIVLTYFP
NTR1 ag confirm: confirmation of agonists of human NTR1; AID 504550; actives 38% (n = 480); NTR1-U2OS beta-arrestin-GFP translocation imaging; activation, % at 20 µM; shares compounds with NTR1 ag;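 active = mean activation at 20 µM of at least 40%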;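 also: 0% = DMSO without peptide and 100% = 100 nM NTR1 peptide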
* = called active by the depositor; / = no result shown.

SMILES | 697 NFkB inh | NTR1 ag | Jurkat NFkB inh | Beta apoptosis | A1 inh | Mdm2 MdmX PPI | NTR1 ag confirm
CC1(C)CC(=O)C(=Cc2cn(-c3ccccc3)nc2-c2ccc(Cl)cc2)C(=O)C1 | -31.8 | 63.0* | -47.8 | -4.6 | 0.5 | 37.3 | 83.4*
O=C(CCN1C(=O)/C(=C\c2ccccc2)SC1=S)Nc1ccc(C(=O)O)cc1 | -0.1 | 0.7 | -15.7 | -3.2 | -0.3 | 2.7 | /
O=C(Nc1cccc(O)c1)c1cc2nc(-c3ccccc3)cc(-c3ccccc3)n2n1 | 7.5 | 9.3 | 11.0 | 9.9 | 1.0 | 17.8 | /
O=C(Nc1ccc(Cl)cc1)Nc1nnc(SCc2ccccc2)s1 | -24.9 | -0.9 | -26.4 | 10.5 | 0.4 | -13.0 | /
O=C(CS(=O)CC(=O)NC12CC3CC(CC(C3)C1)C2)Nc1ccc(F)cc1 (centres undefined) | -5.2 | 0.4 | 9.1 | 4.1 | -0.5 | 22.3 | /
OC(COc1ccccc1Cl)CN1CCN(CC(O)COc2ccccc2Cl)CC1 (centres undefined) | 16.5 | -4.2 | 3.5 | 5.2 | 1.1 | 18.2 | /
Cc1ccc(OCc2cc(C(=O)N(C)Cc3cnc4ccccn34)no2)cc1C | -41.6 | 5.8 | 21.9 | 7.2 | 0.2 | 15.5 | /
O=C(/C=C/c1ccccc1F)c1cccc([N+](=O)[O-])c1 | 10.9 | 41.6* | -9.5 | -11.8 | -0.5 | 24.6 | 61.3*
Cc1ccc(S(=O)(=O)N(CCCO)CC(O)CON=C2c3ccccc3-c3ccccc32)cc1 (centres undefined) | -8.3 | 46.7* | -10.5 | -1.1 | -0.5 | 44.2 | 21.5
Cc1ccc(-n2nnc3c(=O)oc4ccccc4c32)cc1 | -0.4 | 57.7* | -4.2 | 7.2 | 0.6 | 18.0 | 19.8
CC(C)=CCc1c(O)c(CC=C(C)C)c2c(c1O)C(=O)CC(c1ccc(O)cc1)O2 (centres undefined) | -18.4 | 46.4* | 4.3 | 3.9 | -0.2 | 24.0 | 38.7
C/C(=N\NC(=O)c1cccc2ccccc12)c1cccs1 | -4.2 | -0.6 | -33.1 | -8.0 | 0.4 | 2.4 | /
C=C(C)COc1ccc(-c2nc(N)ncc2-c2ccc(OC)c(OC)c2)c(O)c1 | 15.5 | 2.0 | 10.7 | -10.6 | -0.3 | 40.1 | /
CC1(C)CC(=O)C(C(C2=C(O)CC(C)(C)CC2=O)c2ccc(Br)s2)C(=O)C1 (centres undefined) | -39.2 | 59.3* | 3.6 | -4.3 | -0.1 | 32.2 | 44.5*
O=C(NC(=S)NCCc1ccccc1)c1cccc(Cl)c1 | -7.1 | 3.5 | -4.6 | / | -2.6 | -8.2 | /
O=C(NCC1CCCN(Cc2cccc(F)c2)C1)c1cccc2ccccc12 (centres undefined) | 1.0 | 0.2 | 9.7 | -2.3 | 0.7 | -18.7 | /
Cc1ccccc1-n1nc(C(=O)c2cccs2)cc(-c2nc3ccccc3[nH]2)c1=N | -31.0 | 55.0* | -11.9 | 33.9 | -2.4 | 38.5 | 1.7
COc1ccc(/C=C/C(=O)c2ccc(C)c([N+](=O)[O-])c2)cc1O | 8.1 | 43.1* | 13.0 | 0.9 | 0.0 | 36.3 | 25.1
CCCCCOC(=O)C1=C(C)Nc2nnnn2C1c1ccccc1Cl (centres undefined) | -33.0 | 57.8* | 11.0 | 9.8 | 0.3 | 21.3 | 14.0
Cc1cccc(-n2nc(C(=O)c3ccco3)cc(-c3nc4ccccc4[nH]3)c2=N)c1 | -64.9 | 10.2 | -18.6 | 30.0 | -0.9 | 25.8 | /
COc1ccc(COc2cc(-c3cccc(OC)c3)nc3ccc(NC(=O)c4ccc(Cl)cc4)cc23)cc1 | 6.1 | -0.4 | 6.4 | 9.3 | 2.1 | 28.0 | /
Cc1cc2ccccc2c(=O)n1CC(=O)Nc1ccc2c(c1)OCCO2 | 10.2 | 46.2* | 3.5 | 2.0 | 0.1 | 16.9 | -6.1
c1ccc(N(c2ccccc2)c2nc(N3CCCC3)nc(-n3ccnc3)n2)cc1 | 14.8 | 47.6* | 11.3 | 24.2 | -0.8 | 27.6 | 19.1
C=C(C)COc1ccc(-c2nc(N)ncc2-c2ccc(Cl)cc2)c(O)c1 | -16.6 | 69.5* | 0.5 | 1.7 | -0.4 | 34.1 | 25.8
O=C(O)c1ccccc1NC(=O)C(Cc1ccccc1)N1C(=O)c2ccccc2C1=O (centres undefined) | 8.0 | 0.4 | 4.2 | -5.0 | -0.8 | 12.0 | /
CCn1c2nc(SCCN3CCOCC3)nnc2c2cc(C)cc(C)c21 | 12.9 | 2.3 | -11.9 | 2.9 | 0.1 | 16.1 | /
